# The entries come from a sample that favours the strongest signals as a whole.
# Experiments:
# Experiment in all cases: glycan array binding signal (z-score within array); higher = stronger binding
# Details in all cases: glycan notation: IUPAC condensed, linker removed
# [1] = molecular target: Fuc(a1-2)Gal
# Procedure, shortened: (§1)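 Glycan array data came from 3228 arrays in the Consortium for Functional Glycomics database, and only arrays with an available protein sequence were kept. Glycan names were put into IUPAC-condensed notation, and columns mapping to the same glycan were averaged. The binding signal is a within-array Z-score, averaged across arrays of one protein sequence run at different concentrations or buffers and across linkers. A negative Z-score can be read as non-binding.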
# [2] = molecular target: Fuc(a1-2)Gal(b1-3)GlcNAc(b1-2)Man(a1-3)[Fuc(a1-2)Gal(b1-3)GlcNAc(b1-2)Man(a1-6)]Man(b1-4)GlcNAc(b1-4)GlcNAc
# Procedure, shortened: as §1
# [3] = molecular target: Fuc(a1-2)Gal(b1-3)GlcNAc(b1-3)[Gal(b1-4)GlcNAc(b1-6)]Gal(b1-4)Glc
# Procedure, shortened: as §1
# [4] = molecular target: Fuc(a1-2)Gal(b1-4)Fuc(a1-3)]GlcNAc(b1-2)Man(a1-3)[Fuc(a1-2)Gal(b1-4)[Fuc(a1-3)]GlcNAc(b1-2)Man(a1-6)]Man(b1-4)GlcNAc(b1-4)GlcNAc
# Procedure, shortened: as §1
# [5] = molecular target: Fuc(a1-2)Gal(b1-4)GlcNAc
# Procedure, shortened: as §1
# [6] = molecular target: Fuc(a1-2)[Gal(a1-3)]Gal
# Procedure, shortened: as §1
# [7] = molecular target: Fuc(a1-2)[Gal(a1-3)]Gal(b1-4)GlcNAc(b1-2)Man
# Procedure, shortened: as §1
# [8] = molecular target: Fuc(a1-2)[GalNAc(a1-3)]Gal(b1-3)GlcNAc(b1-3)GalNAc
# Procedure, shortened: as §1
# [9] = molecular target: Fuc(a1-2)[GalNAc(a1-3)]Gal(b1-4)GlcNAc(b1-6)GalNAc
# Procedure, shortened: as §1
# [10] = molecular target: Fuc(a1-2)[GalNAc(a1-3)]Gal(b1-4)[Fuc(a1-3)]GlcNAc
# Procedure, shortened: as §1
# [11] = molecular target: Fuc(a1-2)[GalNAc(a1-3)]Gal(b1-4)[Fuc(a1-3)]GlcNAc(b1-3)GalNAc
# Procedure, shortened: as §1
# [12] = molecular target: Fuc(a1-3)[Gal(b1-4)]GlcNAc(b1-2)Man
# Procedure, shortened: as §1
# [13] = molecular target: Gal(a1-3)Gal(b1-4)[Fuc(a1-3)]GlcNAc(b1-2)Man(a1-3)[Gal(a1-3)Gal(b1-4)[Fuc(a1-3)]GlcNAc(b1-2)Man(a1-6)]Man(b1-4)GlcNAc(b1-4)GlcNAc
# Procedure, shortened: as §1
# [14] = molecular target: Gal(a1-4)Gal(b1-3)GlcNAc(b1-2)Man(a1-3)[Gal(a1-4)Gal(b1-3)GlcNAc(b1-2)Man(a1-6)]Man(b1-4)GlcNAc(b1-4)GlcNAc
# Procedure, shortened: as §1
# [15] = molecular target: Gal(b1-2)Gal
# Procedure, shortened: as §1
# [16] = molecular target: Gal(b1-3)GalNAc
# Procedure, shortened: as §1
# [17] = molecular target: Gal(b1-3)GlcNAc(b1-3)GalNAc
# Procedure, shortened: as §1
# [18] = molecular target: Gal(b1-3)[Neu5Ac(b2-6)]GalNAc
# Procedure, shortened: as §1
# [19] = molecular target: Gal(b1-4)GalNAc(a1-3)[Fuc(a1-2)]Gal(b1-4)GlcNAc
# Procedure, shortened: as §1
# [20] = molecular target: Gal(b1-4)Glc6S
# Procedure, shortened: as §1
# [21] = molecular target: Gal(b1-4)GlcNAc(b1-2)Man(a1-6)[GlcNAc(b1-2)Man(a1-3)]Man(b1-4)GlcNAc(b1-4)GlcNAc
# Procedure, shortened: as §1
# [22] = molecular target: Gal(b1-4)GlcNAc(b1-2)[Gal(b1-4)GlcNAc(b1-6)]Man(a1-6)[Gal(b1-4)GlcNAc(b1-2)Man(a1-3)]Man(b1-4)GlcNAc(b1-4)GlcNAc
# Procedure, shortened: as §1
# [23] = molecular target: Gal(b1-4)GlcNAc(b1-3)Gal(b1-4)GlcNAc(b1-2)Man(a1-3)[Gal(b1-4)GlcNAc(b1-3)Gal(b1-4)GlcNAc(b1-2)Man(a1-6)]Man(b1-4)GlcNAc(b1-4)GlcNAc
# Procedure, shortened: as §1
# [24] = molecular target: Gal(b1-4)GlcNAc(b1-3)Gal(b1-4)GlcNAc(b1-2)[Gal(b1-4)GlcNAc(b1-3)Gal(b1-4)GlcNAc(b1-6)]Man(a1-6)[Gal(b1-4)GlcNAc(b1-3)Gal(b1-4)GlcNAc(b1-2)Man(a1-3)]Man(b1-4)GlcNAc(b1-4)GlcNAc
# Procedure, shortened: as §1
# [25] = molecular target: Gal(b1-4)GlcNAc(b1-3)Gal(b1-4)GlcNAc(b1-3)Gal(b1-4)GlcNAc(b1-2)Man(a1-3)[Gal(b1-4)GlcNAc(b1-3)Gal(b1-4)GlcNAc(b1-3)Gal(b1-4)GlcNAc(b1-2)Man(a1-6)]Man(b1-4)GlcNAc(b1-4)[Fuc(a1-6)]GlcNAc
# Procedure, shortened: as §1
# [26] = molecular target: Gal(b1-4)GlcNAc(b1-3)Gal(b1-4)GlcNAc(b1-3)Gal(b1-4)GlcNAc(b1-3)Gal(b1-4)GlcNAc(b1-2)[Gal(b1-4)GlcNAc(b1-3)Gal(b1-4)GlcNAc(b1-3)Gal(b1-4)GlcNAc(b1-3)Gal(b1-4)GlcNAc(b1-6)]Man(a1-6)[Gal(b1-4)GlcNAc(b1-3)Gal(b1-4)GlcNAc(b1-3)Gal(b1-4)GlcNAc(b1-3)Gal(b1-4)GlcNAc(b1-2)Man(a1-3)]Man(b1-4)GlcNAc(b1-4)[Fuc(a1-6)]GlcNAc
# Procedure, shortened: as §1
# [27] = molecular target: Gal(b1-4)GlcNAc(b1-3)Gal(b1-4)GlcNAc(b1-3)[Gal(b1-4)GlcNAc(b1-3)Gal(b1-4)GlcNAc(b1-6)]GalNAc
# Procedure, shortened: as §1
# [28] = molecular target: Gal(b1-4)GlcNAc(b1-6)GalNAc
# Procedure, shortened: as §1
# [29] = molecular target: Gal(b1-4)GlcNAc(b1-6)[Gal(b1-3)]GalNAc
# Procedure, shortened: as §1
# [30] = molecular target: Gal3S(b1-4)[Fuc(a1-3)]GlcNAc6S
# Procedure, shortened: as §1
# [31] = molecular target: Gal6S(b1-4)GlcNAc
# Procedure, shortened: as §1
# [32] = molecular target: GalNAc(a1-3)Gal
# Procedure, shortened: as §1
binder,measurement,setting,value
Epa19 (Candida glabrata) (protein) MGSSHHHHHHSSGLVPRGSHMASSKDPTRFPIGCSPQVLKTQPGLAVKLYSYGHPVPGCSYITYQYPDFPRSGYKKERKLADITGVNGKIDIDLKPNDPCRVLTGHLPSNYNYPDTLTYTNFTMILYGYFQPKVTGYHTFNLEADDLLFMNLGAGNAFDCCKAESTLDNFGNYQSYSLWGSDYAKANITVFLVSGVYYPIRLFYVNRDNNAVIDFSFTTEFDKEKVHDFTSYFFSASDGEQCPGSV,glycan array binding signal (z-score),[1],-0.231
same,glycan array binding signal (z-score),[2],0.072
same,glycan array binding signal (z-score),[3],-0.333
same,glycan array binding signal (z-score),[4],2.57
same,glycan array binding signal (z-score),[5],-0.459
same,glycan array binding signal (z-score),[6],-0.947
same,glycan array binding signal (z-score),[7],0.045
same,glycan array binding signal (z-score),[8],2.07
same,glycan array binding signal (z-score),[9],0.209
same,glycan array binding signal (z-score),[10],-0.301
same,glycan array binding signal (z-score),[11],1.08
same,glycan array binding signal (z-score),[12],-0.217
same,glycan array binding signal (z-score),[13],2.47
same,glycan array binding signal (z-score),[14],-0.21
same,glycan array binding signal (z-score),[15],-0.099
same,glycan array binding signal (z-score),[16],-0.306
same,glycan array binding signal (z-score),[17],-0.204
same,glycan array binding signal (z-score),[18],2.39
same,glycan array binding signal (z-score),[19],-0.193
same,glycan array binding signal (z-score),[20],2.4
same,glycan array binding signal (z-score),[21],0.102
same,glycan array binding signal (z-score),[22],-1.26
same,glycan array binding signal (z-score),[23],2.29
same,glycan array binding signal (z-score),[24],0.736
same,glycan array binding signal (z-score),[25],0.256
same,glycan array binding signal (z-score),[26],0.024
same,glycan array binding signal (z-score),[27],1.4
same,glycan array binding signal (z-score),[28],-0.146
same,glycan array binding signal (z-score),[29],0.35
same,glycan array binding signal (z-score),[30],0.49
same,glycan array binding signal (z-score),[31],-0.372
same,glycan array binding signal (z-score),[32],-0.246
